Experimental data as given in PubChem BioAssay (Tox21).
Records with an inconclusive call do not appear. Calls of active or inactive are those of the source. Unless noted, the call rests on the fitted dose curve; in most records, active means well fitted curve in the direction sought with a large enough effect in the repeat runs; inconclusive means weak or mixed curves; inactive means no such curve, though single readings can be large; an effect the other way counts as inactive or inconclusive.

Tests used:
[1] = molecular target: Retinoic acid receptor RXR-alpha (Homo sapiens) (UniProt P19793); test: qHTS assay to identify small molecule agonists of the RXR signaling pathway (AID 1159527; calls by dose curve; further: nearly all actives have a fitted effect of over 35% in size)
Chain of Retinoic acid receptor RXR-alpha (Homo sapiens) (P19793 whole entry, looked up): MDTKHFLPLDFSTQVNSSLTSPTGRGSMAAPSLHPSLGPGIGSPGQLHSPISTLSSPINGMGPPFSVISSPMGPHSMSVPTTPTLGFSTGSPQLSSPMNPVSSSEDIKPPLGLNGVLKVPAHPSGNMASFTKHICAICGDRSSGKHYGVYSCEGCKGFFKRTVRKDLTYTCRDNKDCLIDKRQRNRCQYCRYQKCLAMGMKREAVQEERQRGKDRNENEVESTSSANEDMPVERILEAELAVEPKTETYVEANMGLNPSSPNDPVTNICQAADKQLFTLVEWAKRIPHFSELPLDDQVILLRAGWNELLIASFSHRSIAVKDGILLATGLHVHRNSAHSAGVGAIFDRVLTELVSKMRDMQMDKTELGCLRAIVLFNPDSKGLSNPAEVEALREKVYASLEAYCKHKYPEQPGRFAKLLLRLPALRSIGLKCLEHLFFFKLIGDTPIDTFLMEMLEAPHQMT
In short: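 Agonist mode; 9-cis retinoic acid positive control. HEK 293T UAS-bla reporter cells, 2% charcoal-stripped FBS, 16 hr compound exposure at 37 C/5% CO2. LiveBLAzer B/G FRET substrate 2 hr RT; ex 405, em 460/530 nm.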

[2] = qHTS assay to identify small molecule agonists of the RXR signaling pathway - cell viability counter screen (AID 1159529); further: series mostly up to about 77 µM; nearly all actives have a fitted effect of over 50% in size
In short: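 Luminescence from CellTiter-Glo (30 min, RT) measured viability in the same wells as the beta-lactamase reporter readout. Cells: GeneBLAzer RXR-alpha HEK 293T, 2% charcoal-stripped FBS. Compound exposure 16 hr, 37 C.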

[3] = qHTS assay to identify small molecule antagonists of the retinoid acid receptor (RAR) signaling pathway - cell viability counter screen (AID 1159551); further: nearly all actives have a fitted effect of over 35% in size
In short: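 Luminescent ATP quantitation (CellTiter-Glo) gave cell viability in C3RL4 cells exposed to test chemicals for 6 h at 37 C alongside 1 uM final retinol.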

[4] = molecular target: Luciferin 4-monooxygenase (Photinus pyralis) (UniProt P08659); test: qHTS assay to identify small molecule inhibitors of firefly luciferase (AID 1224835); further: nearly all actives have a fitted effect of over 25% in size; further: potency means the concentration at half of the fitted maximal effect
Chain of Luciferin 4-monooxygenase (Photinus pyralis) (P08659 whole entry, looked up): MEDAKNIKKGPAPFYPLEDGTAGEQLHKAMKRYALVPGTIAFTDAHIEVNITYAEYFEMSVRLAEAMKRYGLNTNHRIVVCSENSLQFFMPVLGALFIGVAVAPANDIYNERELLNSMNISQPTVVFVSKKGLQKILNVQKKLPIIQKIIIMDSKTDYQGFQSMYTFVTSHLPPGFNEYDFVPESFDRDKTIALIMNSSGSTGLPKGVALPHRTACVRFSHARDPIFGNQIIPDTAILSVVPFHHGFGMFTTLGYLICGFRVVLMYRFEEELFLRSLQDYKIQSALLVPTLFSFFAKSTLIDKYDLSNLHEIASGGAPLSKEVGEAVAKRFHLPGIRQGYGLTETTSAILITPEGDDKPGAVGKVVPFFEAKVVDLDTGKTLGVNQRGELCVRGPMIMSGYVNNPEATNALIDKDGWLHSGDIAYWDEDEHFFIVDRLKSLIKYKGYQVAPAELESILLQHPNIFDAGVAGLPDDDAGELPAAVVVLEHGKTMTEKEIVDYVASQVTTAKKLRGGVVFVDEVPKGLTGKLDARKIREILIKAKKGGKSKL
In short: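 Biochemical qHTS: compounds run as interplate titrations against purified firefly enzyme, with D-luciferin and ATP each at its KM concentration. Light output recorded by CCD imaging.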

[5] = qHTS assay to identify small molecule agonists of the constitutive androstane receptor (CAR) signaling pathway - cell viability counter screen (AID 1224836); further: series mostly up to about 92 µM; nearly all actives have a fitted effect of over 45% in size
In short: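 Viability read-out: CellTiter-Fluor fluorescence after 23 h compound exposure at 37 C/5% CO2 in double-stable HepG2-CYP2B6-hCAR cells, with PK11195 present at 0.75 uM final; compounds tested in 15-point titration.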

[6] = qHTS assay to identify small molecule antagonists of the constitutive androstane receptor (CAR) signaling pathway - cell viability counter screen (AID 1224837); further: series mostly up to about 92 µM; nearly all actives have a fitted effect of over 45% in size
In short: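 HepG2-CYP2B6-hCAR cells, 2500/well, 4 hr pre-incubation; compound titration, 15 conc.; CITCO 50 nM final; 23 hr, 37 C/5% CO2; CellTiter-Fluor, fluorescence intensity.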

[7] = molecular target: Nuclear receptor subfamily 1 group I member 3 (Homo sapiens) (UniProt Q14994); test: qHTS assay to identify small molecule antagonists of the constitutive androstane receptor (CAR) signaling pathway (AID 1224838);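 further: HepG2 cells stably expressing hCAR with CYP2B6 luciferase reporter stimulated by CITCO; nearly all actives have a fitted effect of over 40% in size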
Chain of Nuclear receptor subfamily 1 group I member 3 (Homo sapiens) (Q14994 whole entry, looked up): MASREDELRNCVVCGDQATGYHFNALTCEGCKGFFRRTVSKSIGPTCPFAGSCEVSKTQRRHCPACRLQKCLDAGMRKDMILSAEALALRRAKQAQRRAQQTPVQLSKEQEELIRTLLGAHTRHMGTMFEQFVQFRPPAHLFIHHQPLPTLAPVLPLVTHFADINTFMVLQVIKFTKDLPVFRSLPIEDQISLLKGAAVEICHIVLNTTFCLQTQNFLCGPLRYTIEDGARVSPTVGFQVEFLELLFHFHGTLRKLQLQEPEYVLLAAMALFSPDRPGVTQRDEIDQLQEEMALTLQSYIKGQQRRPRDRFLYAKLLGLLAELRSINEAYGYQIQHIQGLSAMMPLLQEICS
In short: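 HepG2-CYP2B6-hCAR cells; 4 h pre-incubation; cpd (15 conc) + CITCO 50 nM final; 24 h, 37 C/5% CO2; ONE-Glo, luminescence.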

[8] = molecular target: Nuclear receptor subfamily 1 group I member 3 (Homo sapiens) (UniProt Q14994); test: qHTS assay to identify small molecule agonists of the constitutive androstane receptor (CAR) signaling pathway (AID 1224839); further: nearly all actives have a fitted effect of over 15% in size; further: potency means the concentration at half of the fitted maximal effect
In short: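 Luminescence read-out (ONE-Glo, 30 min, room temperature) from double-stable HepG2-CYP2B6-hCAR cells exposed 24 h to 15-point compound series in presence of 0.75 uM PK11195 final.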

[9] = qHTS assay to identify small molecule antagonists of the estrogen related receptor signaling pathway with the pleiotropic PPARgamma coactivator (PGC) from Tox21 10K library - cell viability counter screen (AID 1224840; active means well fitted cell-killing curve with a large enough effect in the repeat runs, not every such curve was filed as active; further: nearly all actives have a fitted effect of over 40% in size)
In short: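 PGC/ERR cells, 2,000/well; 6 h pre-incubation 37 C/5% CO2; cpd in DMSO via pin tool; 17.5 h 37 C; CellTiter-Fluor, 30 min; fluorescence.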

[10] = qHTS assay to identify small molecule antagonists of the estrogen related receptor (ERR) signaling pathway from Tox21 library - cell viability counter screen (AID 1224834); further: nearly all actives have a fitted effect of over 30% in size
In short: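 Fluorescence from CellTiter-Fluor gives the viability read-out, taken 30 min after reagent addition. Before that, ERR cells seeded 6 h earlier were incubated with compounds for 17.5 h at 37 C.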

[11] = qHTS assay to identify small molecule antagonists of the estrogen related receptor signaling pathway with the pleiotropic PPARgamma coactivator (PGC) from Tox21 10K library (AID 1224841; call rule not given here; further: series mostly up to about 92 µM; actives are mostly falling curves and most rising ones were filed inactive; nearly all actives have a fitted effect of over 50% in size)
In short: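 PGC/ERR cell line, 2,000 cells/well; 6 h pre-incubation 37 C/5% CO2; compounds (DMSO) pinned in; 18 h, 37 C; One-Glo, 30 min RT; luminescence.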

[12] = qHTS assay to identify small molecule agonists of the estrogen related receptor signaling pathway with the pleiotropic PPARgamma coactivator (PGC) from Tox21 10K library (AID 1224842); further: nearly all actives have a fitted effect of over 15% in size
In short: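 PGC/ERR reporter cell line, 2,000 cells per well, incubated 6 h at 37 C before 23 nL compound in DMSO was added. After 18 h at 37 C, One-Glo luminescence read following 30 min at room temperature.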

[13] = qHTS assay to identify small molecule antagonists of the retinoic acid receptor (RAR) signaling pathway (AID 1159552; further: nearly all actives have a fitted effect of over 50% in size)
In short: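 Luminescence from a RARE luciferase reporter in C3RL4 cells served as read-out. Cells received compounds together with 1 uM final retinol and incubated 6 hr at 37 C before detection reagent was added for 30 min at room temperature.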

[14] = qHTS assay to identify small molecule agonists of the retinoic acid receptor (RAR) signaling pathway (AID 1159553); further: potency means the concentration at half of the fitted maximal effect
In short: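 Luminescence from a RARE-driven luciferase reporter in C3RL4 cells served as the read-out, measured after 30 min with detection reagent at room temperature. Compounds in DMSO were applied for 6 hr at 37 C following overnight seeding.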

[15] = qHTS assay to identify small molecule antagonists of the estrogen related receptor (ERR) signaling pathway - cell viability counter screen (AID 1224818);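 further: series mostly up to about 46 µM; viability measured after 17.5 h of compound exposure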
In short: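 Multiplexed counter screen to separate cytotoxic compounds from true ERR modulators. ERR cells received DMSO-dissolved compounds after a 6 h pre-incubation, were exposed 17.5 h at 37 C, then assayed with CellTiter-Fluor fluorescence.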

[16] = qHTS assay to identify small molecule antagonists of the estrogen related receptor signaling pathway with the pleiotropic PPARgamma coactivator (PGC) cell viability counter screen (AID 1224822; further: series mostly up to about 46 µM)
In short: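 Cells: PGC/ERR, 2,000/well, 1536-well format. Pre-incubation 6 h, 37 C/5% CO2. Compound exposure 17.5 h, 37 C. Detection: CellTiter-Fluor, 30 min, fluorescence.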

Measured: Potency

CC(=O)Nc1ccc(S(=O)(=O)Cl)cc1
inactive: [1] | [2] | [3] | [4] | [5] | [6] | [7] | [8] | [9]

c1ccc2nccnc2c1
inactive: [1] | [2] | [3] | [4] | [5] | [6] | [7] | [8] | [9]

O=C(OCc1ccccc1)C(=O)OCc1ccccc1
inactive: [1] | [2] | [3] | [10] | [4] | [5] | [7] | [8] | [11]

CC(C)(C)c1n[nH]c(=S)n(N)c1=O
not listed: [10] | [13] | [14] | [15] | [16]
inactive: all other assays above

CC(=O)NCc1c(I)c(NC(C)=O)c(I)c(C(=O)O)c1I
not listed: [10] | [11] | [13] | [14] | [15] | [16]
inactive: all other assays above

COC(=O)CCc1ccc(OCC(O)CNC(C)C)cc1 (configuration not stated)
inactive: [1] | [2] | [3] | [10] | [4] | [5] | [7] | [8] | [11]

O=C(NCCc1c[nH]c2ccccc12)c1cccnc1
active: [14] 21.1 µM
inactive: [1] | [2] | [13] | [10] | [6] | [9]

O=C(c1ccc(O)cc1)c1ccc(O)c(O)c1O
inactive: [1] | [2] | [3] | [7] | [9] | [12]
active: [4] 63.5 µM

C=C(C)C(=O)OCCOP(=O)(O)OCCOC(=O)C(=C)C
not listed: [6] | [11] | [13] | [14] | [15] | [16]
inactive: all other assays above

Cc1ccc(S(=O)(=O)O)c(C)c1
not listed: [10] | [11] | [13] | [14] | [15] | [16]
inactive: all other assays above

O=C(O)c1cc(Br)c(O)c(Br)c1
inactive: [1] | [2] | [3] | [4] | [5] | [6] | [11] | [12]

CCOCCOCCOCC
inactive: [1] | [2] | [3] | [4] | [5] | [6] | [7] | [8] | [9]

Cc1cccc(C)c1NC(=O)c1ccccc1C(=O)O
inactive: [1] | [2] | [3] | [4] | [5] | [6] | [7] | [8] | [11]

Cc1[nH]cnc1-c1ccc(Cl)cc1
inactive: [1] | [2] | [3] | [10] | [5] | [6] | [7] | [9]

CCn1ccc(NS(=O)(=O)c2ccc(N)cc2)nc1=O
not listed: [10] | [11] | [13] | [14] | [15] | [16]
inactive: all other assays above

OC[C@H](Cc1cccc(O)c1)[C@H](CO)Cc1cccc(O)c1
not listed: [4] | [13] | [14] | [15] | [16]
inactive: all other assays above

CN(C)C(=O)CNC(=O)Cc1ccccc1
inactive: [1] | [2] | [3] | [4] | [5] | [6] | [7] | [8] | [9]

N[C@@H](CCC(=O)Nc1ccc([N+](=O)[O-])cc1)C(=O)O
inactive: [1] | [2] | [13] | [14] | [4] | [7] | [8] | [12]

CCCCCCCCSCC
not listed: [6] | [9] | [13] | [14] | [15] | [16]
inactive: all other assays above

CC(=O)c1ccc2c(c1)Cc1ccccc1-2
inactive: [1] | [2] | [5] | [6] | [7] | [9]
active: [4] 25.2 µM | [8] 54.5 µM

CCCCCCCCOS(=O)(=O)O
inactive: [1] | [2] | [10] | [4] | [5] | [6] | [7] | [8] | [9]

COc1ccc(-c2cc(=O)c3c(O)cc(O[C@@H]4O[C@H](CO[C@@H]5O[C@@H](C)[C@H](O)[C@@H](O)[C@H]5O)[C@@H](O)[C@H](O)[C@H]4O)cc3o2)cc1O
inactive: [1] | [2] | [14] | [5] | [6] | [9] | [11] | [12]

CC(=O)c1sc(C)nc1C
not listed: [3] | [6] | [13] | [14] | [15] | [16]
inactive: all other assays above

NNc1nnc(NN)c2ccccc12
active: [4] 17.4 µM
not listed: [3] | [11] | [12] | [14] | [15] | [16]
inactive: all other assays above

FC(F)(F)c1ccccc1-n1ccnc1
not listed: [3] | [6] | [11] | [12] | [13]
inactive: all other assays above

O=C(OCC(O)CO)c1ccccc1Nc1ccnc2c(C(F)(F)F)cccc12 (configuration not stated)
inactive: [1] | [2] | [14] | [5] | [6] | [7] | [8] | [9]
